# Screening results (PubChem BioAssay)
# HT1080 IDH1KD tx = kills HT-1080 cells with IDH1 knockdown; HT-1080 IDH1 knockdown viability, ATP luminescence, 48 h; 360,000 compounds, 2% hits; AID 686971; Potency, µM (series often up to 46.1 µM), for inactives: at the top dose activity, negative = toxicity, most hits filed as cytotoxic;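 further: 0% = DMSO wells and -100% = cell-free medium wells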
#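 Viability of IDH1-knockdown HT-1080 fibrosarcoma cells was assessed by CellTiter-Glo after 48 h at 37 °C with titrated compound; concentration-effect curves were classified by fit quality and response size.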
# TGFb inhibitor = blocks TGF-b signaling; 410,000 compounds, 1.2% hits; HepG2 CAGA-GFP TGF-b/SMAD3 reporter, GFP fluorescence, 18 h; TGF-beta stimulated, 500 pg/mL final; AID 588855; Potency, µM (doses to about 46.1 µM), for inactives: at the highest dose activity, negative = inhibition, hits mostly inhibitors; further: on the % scale 0 is the no-effect control and ±100 the full control effect; nearly all actives have a fitted effect of over 65% in size
#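 Read-out: total well GFP (ex488/em500-530) summed from mean per-cell fluorescence. Cells: HEPG2 CAGA-GFP, 1% FBS DMEM, 18 h at 37 degrees C with 500 pg/mL final TGF-beta. Unstimulated wells served as the full-inhibition control; stimulated DMSO wells = 0%.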
# HepG2 viability = HepG2 cytotoxicity, counter-screen for TGF-b inhibitors; Potency, µM (titrated, usually from 46.1 µM), for the others: at the top dose activity change, negative = cytotoxicity, usual class: cytotoxic; AID 588856; 410,000 compounds, 0.76% hits; HepG2 CAGA-GFP viability, ATP luminescence, 18 h
#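 CellTiter-Glo luminescence gave cytotoxicity after 18 hours at 37 degrees C. The cells were HepG2 CAGA-GFP in 1% FBS DMEM, stimulated with 500 pg/mL TGF-beta after compound addition. %Activity was normalised to no-cell wells (complete cell-killing) and DMSO (no toxicity), and curves were fitted and classified.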
# TDP1 cell CPT = growth inhibition of DT40 Tdp1-/-;hTDP1 cells with camptothecin (screen for TDP1 inhibitors). chicken DT40 Tdp1-/-;hTDP1 cells + 20 nM CPT, ATP luminescence, 48 h. Potency, µM (highest dose often 46.2 µM), without a hit: at the top dose activity change, negative = growth inhibition, most hits filed as inhibitors. 420,000 compounds, 12% hits. AID 686979; further: on the % scale 0 is the no-effect control and ±100 the full control effect; nearly all actives have a fitted effect of over 55% in size
#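 Chicken DT40 Tdp1-/- cells stably complemented with human TDP1 were seeded at 400 cells/well in medium containing 20 nM camptothecin, exposed to pin-transferred compounds, and grown at 37 °C for at least 48 hr. Viability was read as ATP luminescence.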
# HT1080NT lethal = kills 2HG-producing HT-1080-NT fibrosarcoma cells; HT-1080-NT fibrosarcoma viability, CellTiter-Glo ATP luminescence, 48 h; Potency, µM (series often up to 46.1 µM), for inactives: top-dose activity, negative = less viability, hits mostly cytotoxic; 360,000 compounds, 1.6% hits; AID 686970;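 further: NT is the 2HG producing partner of a matched IDH1 knockdown line; 0% = DMSO-treated cells and -100% = media-only wells without cells; nearly all actives have a fitted effect of over 55% in size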
#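 Read-out is CellTiter-Glo luminescence after 10 minutes at room temperature, following 48 hours' compound treatment of HT-1080-NT cells (750 cells/well, RPMI, 5% FBS, 37 degrees C).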
# DT40 TDP1 no CPT = qHTS for Inhibitors of human tyrosyl-DNA phosphodiesterase 1 (TDP1): qHTS in cells in absence of CPT; 420,000 compounds, 15% hits; AID 686978, 2013; DT40 Tdp1-/- hTDP1 cells, no CPT, ATP luminescence, 48 h; Potency, µM (titrated, usually from 46.2 µM), without a hit: at the top dose activity change, negative = growth inhibition, usual class: inhibitors; further: on the % scale 0 is the no-effect control and ±100 the full control effect; nearly all actives have a fitted effect of over 55% in size
#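 Seeded 400 DT40-hTDP1 cells/well (vehicle DMSO, no 20 nM CPT); pinned compounds; ≥48 hr at 37 °C; CellTiter-Glo luminescence as viability measure.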
# Starred values were filed as active, the others as inactive; u = inconclusive; x = not tested or not shown; [ ] = dose if it differs, or a comment. An excerpt weighted towards active compounds, which were near 17% of everything screened. The call rests on the fitted dose curve; in most records, active means well fitted curve in the direction sought with a large enough effect; inconclusive means small, poorly fitted or top-dose-only effect, or another doubt; inactive means no such curve, though single readings can be large; an effect the other way counts as inactive or inconclusive. Potency means the concentration at half of the fitted maximal effect.
SMILES,HT1080 IDH1KD tx,TGFb inhibitor,HepG2 viability,TDP1 cell CPT,HT1080NT lethal,DT40 TDP1 no CPT
CC(C)Cn1c(SCC(=O)N2CCCc3ccccc32)nc2ccccc2c1=O,-30%,u,-10%,16µM*,-26%,18µM*
COc1ccccc1C/C(N)=N/OC(=O)c1ccc2c(c1)OCO2,-8%,19%,9%,u,u,u
Cc1ccc(C)c(N2CCN(C(=O)c3cc(C)nc4c3c(C)nn4-c3ccccc3)CC2)c1,x,u,-18%,u,x,18µM*
CCOC(=O)C1(CC2CC2)CCN(C(=O)c2cc(C)nc3ccc(CC)cc23)CC1,-18%,-34%,-36%,21µM*,-5%,18µM*
CCOC(=O)Cc1ccc(NC(=O)n2ncc3cc(Cl)ccc32)cc1,x,21%,-17%,-1%,x,6%
COC(=O)c1c(C)oc2ccc(N(C(=O)c3ccncc3)S(=O)(=O)c3ccc(OC)cc3)cc12,x,-33%,-13%,0.58µM*,x,0.52µM*
COc1ccc(C(=O)N2C=Cc3ccccc3C2C#N)cc1 (stereo not drawn),-2%,1%,-6%,0%,3%,-24%
CCOC(=O)C1CCN(C(=O)c2oc3ccc(S(=O)(=O)N4CC(C)CC(C)C4)cc3c2C)CC1 (stereo not drawn),-5%,-16%,-16%,18µM*,-9%,16µM*
O=C(NNC(=S)NC(=O)c1cccs1)c1ccc(O)cc1,-23%,0%,2%,23µM*,u,u
COc1ccc(NS(=O)(=O)c2ccc3oc4ccccc4c3c2)cn1,2%[9.24 µM],u,-23%,23µM*,u,u
CC(NC(=O)C1CCN(c2nnc(-n3cccc3)s2)CC1)C12CC3CC(CC(C3)C1)C2 (stereo not drawn),12%,-8%,-39%,16µM*,14%,15µM*
COC(=O)c1ccc(NC(=O)CSc2ccc(-c3sc(-c4ccccc4)nc3C)nn2)cc1,x,-1%,-3%,u,x,12µM*
CCN1C(=O)[C@@H]2Cc3c([nH]c4ccccc34)C(c3ccc(OC)cc3)N2C1=S (stereo partly drawn),-22%,382%,-48%,u,u,15µM*
CC(Sc1nnc(NCc2ccccc2)s1)C(=O)Nc1ccc2c(c1)C(=O)c1ccccc1C2=O (stereo not drawn),-5%,-15%,-3%,u,-2%,18µM*
COc1ccc(NC(=O)C2CCCN(S(=O)(=O)c3ccc4c(c3)CCCC(=O)N4)C2)c(OC)c1 (stereo not drawn),x,-2%,-7%,x,x,x
COc1ccc(C(=O)N2CCCC(C(=O)O)C2)c2ccccc12 (stereo not drawn),3%,13%,15%,1%,3%,8%
Cc1nc2cccnc2n1-c1cccc(C(=O)N2CCN(c3cccc(Cl)c3)CC2)c1,x,u,-37%,4.1µM*,x,4.6µM*
CCn1cc2nc(SCC(=O)Nc3ccc(OC)c(Cl)c3)n(Cc3ccc(OC)cc3)c(=O)c2n1,x,-4%,-2%,-23%,x,-23%
COc1cc(OC)cc(-c2nc3nc(C)c(CCC(=O)Nc4ccc(Cl)cc4)c(C)n3n2)c1,x,-15%,-21%,15%,x,-20%
COc1cccc(S(=O)(=O)N(C)C[C@@H]2OCc3cn(nn3)CCCC(=O)N([C@@H](C)CO)C[C@H]2C)c1,2%,u,-45%,-18%,-2%,-26%
Cc1cccc(-c2cc(C(=O)Nc3cccnc3)c3ccccc3n2)c1,-15%,7%,-28%,21µM*,-2%,u
COc1ccccc1CN(C)C(=O)CN1CCN(CC(=O)Nc2ccccc2Cl)CC1,12%,-23%,-15%,23µM*,9%,23µM*
CC12CCC(=O)N1C(C(=O)NNC(=O)COc1ccc(Br)cc1)CS2 (stereo not drawn),0%,14%,-4%,1%,1%,-20%
CCN(CC)CCOC(=O)c1ccc(NC(=O)c2cc3cccc(OC)c3oc2=O)cc1,x,-1%,-59%,21µM*,x,u
COC(=O)c1ccc2nc(-c3ccc(OC)c(OC)c3)c(Cc3ccc(OC)cc3C)n2c1,u,u,3%,u,-9%,26µM*
SMILES,HT1080 IDH1KD tx,TGFb inhibitor,HepG2 viability,TDP1 cell CPT,HT1080NT lethal,DT40 TDP1 no CPT
CCCCSCCCNC(=O)c1cn(C)c2ccc(S(=O)(=O)N3CCCCC3)cc2c1=O,x,14%,-6%,-10%,x,-17%
COCCn1c(SCc2nc3ccccc3c(=O)[nH]2)nc2ccccc2c1=O,u,-3%,-11%,u,u,u
Cc1cc(/C=N/NC(=O)c2ccncc2)c(C)n1-c1ccccc1,-4%,1%,7%,2%,-3%,-26%
CC(C)(C)C(=O)/C=C/Nc1ccccc1O,13µM*,-30%,-30%,12µM*,u,13µM*
N#Cc1cc2c(=O)n3ccccc3nc2n(-c2nnc(SCc3ccccc3F)s2)c1=O,x,-11%,7%,-2%,x,-2%
CC(C)C(=O)N1CCC(Cc2ccccc2)CC1,-1%,-6%,-9%,3%,0%,2%
CCOC(=O)C(CC)Sc1nnc2c3cc(C)ccc3n(C)c2n1 (stereo not drawn),-6%,-9%,-6%,u,-13%,u
Cc1ccc(-c2nn(-c3ccccc3)cc2C(=O)NCC(c2cccs2)N2CCOCC2)cc1 (stereo not drawn),-1%,11%,-16%,u,-6%,u
COC(=O)c1ccccc1NS(=O)(=O)c1c(C)noc1C,6%,0%,9%,-16%,8%,23%
COc1ccc(C(C(=O)NC2CCCCC2)N(C(=O)CCl)c2cccc(Cl)c2)cc1 (stereo not drawn),1.6µM*,u,11µM*,2.3µM*,9.2µM*,1.8µM*
CCCNc1nc2c(c(=O)n(C)c(=O)n2C)n1Cc1cccc(C)c1,-8%,u,-8%,7.3µM*,u,5.8µM*
CCn1ccc2c(OCC(=O)NCCc3ccc(OC)c(OC)c3)cccc2c1=O,1%,6%,-1%,8%,2%,u
COC(=O)c1ccccc1C(=O)NCC1Cc2cc(-c3nc(C)cnc3C)ccc2O1 (stereo not drawn),x,x,x,11%[9.04 µM],x,-9%
CCN(CC)S(=O)(=O)c1ccc(N2CCOCC2)c(NC(=O)c2nn(C(C)C)c(=O)c3ccccc23)c1,-4%,-1%,5%,10µM*,1%,5.2µM*
CCOc1ccc(CCNC(=O)c2ccc(CS(=O)Cc3ccc(Cl)cc3)o2)cc1OCC (stereo not drawn),-2%,4%,0%,u,-8%,15µM*
